# Tb PYK inh: blocks Trypanosoma brucei pyruvate kinase; AID 624173; 410,000 compounds, 0.12% hits; Potency, µM (titrated, usually from 76.8 µM), most hits filed as inhibitors; TbPYK enzyme, Kinase-Glo Plus ATP luminescence, 45 min; Q57TT1; further: nearly all actives have a fitted effect of over 50% in size
#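 Luminescence from Kinase-Glo Plus, added after a 45-minute room-temperature reaction, served as the end-point read-out. The enzyme and substrate were preincubated with compound before ADP (130 uM final) initiated turnover. Concentration-effect curves came from normalized qHTS data.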
# RE007 growth inh: less growth of the S. pombe RE007 Vpr strain; AID 651644; Potency, µM (titrated, usually from 92.2 µM), usual class: inhibitors; 360,000 compounds, 0.21% hits; S. pombe RE007 Vpr strain, BacTiter-Glo ATP luminescence, 24 h; active means well fitted falling curve with a large enough effect; inconclusive means small, poorly fitted or top-dose-only effect; inactive means no such curve, though single readings can be large or run the other way; further: nearly all actives have a fitted effect of over 50% in size
#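 Fission yeast strain RE007, carrying one chromosomally integrated HIV-1 vpr copy, was seeded at OD 0.01 in PMG+AL medium with 23 nL pinned compound. After 24 h at 30 °C and 99% humidity, viability was read by BacTiter-Glo luminescence.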
# FBPA Giardia inh: blocks Giardia fructose-bisphosphate aldolase activity | A8B2U2 | purified Giardia FBPA | Potency, µM (highest dose often 59.6 µM), actives largely listed as inhibitors | 290,000 compounds, 0.71% hits | AID 2451; further: nearly all actives have a fitted effect of over 55% in size
# Target sequence (A8B2U2 whole entry, looked up): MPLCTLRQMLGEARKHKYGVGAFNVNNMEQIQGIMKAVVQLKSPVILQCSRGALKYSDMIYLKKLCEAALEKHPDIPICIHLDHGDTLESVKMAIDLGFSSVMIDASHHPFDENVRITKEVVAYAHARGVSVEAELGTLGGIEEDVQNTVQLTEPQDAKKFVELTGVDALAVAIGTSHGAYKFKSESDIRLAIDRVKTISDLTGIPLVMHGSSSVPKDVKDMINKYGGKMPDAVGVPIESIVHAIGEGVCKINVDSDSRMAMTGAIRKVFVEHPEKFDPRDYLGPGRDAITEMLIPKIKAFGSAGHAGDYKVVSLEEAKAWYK
#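 Giardia FBPA (40 nM reagent) was preincubated 10 min at RT with compound (up to 57.5 uM final), then substrate plus GAPDH/TPI/NAD/arsenate coupling system with diaphorase/resazurin was added; resorufin fluorescence (525/598 nm) was read after 20 min.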
# Cycloheximide cs: counter-screen for Shiga toxin inhibitors: cycloheximide protein synthesis inhibition; cell reporter, cycloheximide protein synthesis inhibition counterscreen; max response, %; 300,000 compounds, 12% hits; AID 2314; in the data active means max response mostly above about 13%, no sharp cut-off; inactive means mostly below about 14%; further: read at 38.3 µM for the half of the compounds with a filed dose
# LmPK inh: inhibitors of Leishmania mexicana pyruvate kinase. purified LmPK, Kinase-Glo ATP luminescence, 1 h. Potency, µM (top dose mostly 57.5 µM), hits mostly inhibitors. 290,000 compounds, 0.37% hits
#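 Pyruvate kinase activity monitored as ATP production (luciferase luminescence). Conditions: 0.1 nM enzyme, 0.5 mM PEP, 0.1 mM ADP, 1 h, RT; normalized against uninhibited and no-enzyme wells.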
# Shiga toxin inh: inhibitors of Shiga toxin in Vero cells; inhibition, % at 38.7 µM; 290,000 compounds, 9.2% hits; Vero cells, Shiga toxin protein synthesis inhibition reporter; in the data active means inhibition mostly above about 28%, no sharp cut-off; inactive means mostly below about 43%
# A number is an active result; 0 = inactive; ? = inconclusive; - = not tested or not shown; ! = repeats disagree; [ ] = remark or other dose. This is one part of a sample in which hits are shown more often than they occur. Unless noted, the call rests on the fitted dose curve; in most records, active means well fitted curve in the direction sought with a large enough effect; inconclusive means small, poorly fitted or top-dose-only effect, or another doubt; inactive means no such curve, though single readings can be large; an effect the other way counts as inactive or inconclusive.
SMILES,Tb PYK inh,RE007 growth inh,FBPA Giardia inh,Cycloheximide cs,LmPK inh,Shiga toxin inh
CC(=O)Nc1cccc(NC(=O)CCc2ccccc2)c1,0,0,0,0,0,138
CC(=O)Nc1ccc(C(C)=NNC(=O)C2CCCC2)cc1,0,0,-,-,-,-
Cc1cccc(CNC(=O)Cc2csc3ccccc23)c1,0,-,-,63,-,75
C=CCOC(=O)C(C(C)=O)C(NC(=O)OC)c1ccc2ccccc2c1 (centres undefined),-,-,0[12.9 µM],-,-,-
Cc1ccc(Oc2ccc(C(F)(F)F)cc2[N+](=O)[O-])c([N+](=O)[O-])n1,0,0,0,29.6,0,0
COc1ccc(/C=C2\Oc3ccccc3C2=O)cc1,0,?,-,-,-,-
Cc1ccc(NC(=O)C(=O)NCc2ccco2)cc1,0,-,-,-,-,-
COC1=C(OC)C(=O)C(CCCCCCCCCCO)=C(C)C1=O,0,-,4.5µM,0,0,0
CCOc1ccccc1C(=O)NCC(c1ccc(N(C)C)cc1)N1CCc2ccccc21 (centres undefined),0,-,-,-,-,-
Cc1ccc(C(=O)OCc2nnc(-c3ccccc3)o2)o1,0,0,0,25,0,0
COc1ccc(-c2nc3cnc(N4CCN(C)CC4)nc3n(Cc3ccc(F)cc3)c2=O)cc1,-,-,0,-,-,-
CCN(CC)C(=O)/C(C#N)=C/c1cc(O)c(O)c([N+](=O)[O-])c1,0,-,-,-,-,-
COC(=O)c1ccc(/C=C/c2ccc3cccc(OC(C)=O)c3n2)cc1,0,?,0,57,?,117
O=C(NCCc1ccccc1)c1c(F)c(F)c(F)c(F)c1F,0,0,0,0,0,32.5
Fc1ccccc1/C=N/Nc1ncnc2nc[nH]c12,0,0,0,49,0,139
Fc1cccc(Nc2cc(-n3cccn3)ncn2)c1,0,0,0,49,0,51
Cc1cccc(C(=O)N2CCc3cc(CNC(=O)CCc4ccccc4)ccc32)c1,0,-,-,-,-,-
CSc1ccc(NC(=O)NCc2ccccc2)cc1,0,0,0,44,0,91
COc1ccc(NC(=O)c2cc3ccccc3o2)cc1,0,0,0,39,0,94
CC1CCCN(S(=O)(=O)c2cc3c(cc2Cl)NC(=O)CO3)C1 (centres undefined),0,-,-,-,-,-
Cc1cc(C)cc(NC(=O)C2CCCN2S(=O)(=O)c2cccc3nsnc23)c1 (centres undefined),0,-,-,-,-,-
CCOC(=O)c1[nH]c2ccc(F)cc2c1NC(=O)c1cc(OC)c(OC)c(OC)c1,0,0,0,0,0,0
CCOC(=O)C(=O)N1CCC(C(=O)OCC)CC1,0,0,0,28,0,0
CC1CCCCN1C(=O)CSc1nnc(-c2ccccc2F)o1 (centres undefined),0,0,-,35.0,0,94.2
COc1cc(C2CC(=O)N(c3ccc(C)c(Cl)c3)C3=C2C(=O)OC3)cc(OC)c1OC (centres undefined),0,-,-,-,-,-
SMILES,Tb PYK inh,RE007 growth inh,FBPA Giardia inh,Cycloheximide cs,LmPK inh,Shiga toxin inh
COc1ccccc1N1CCN(C(=O)CN2C(=O)COc3ccc(S(=O)(=O)N4CCC(C)CC4)cc32)CC1,0,-,-,-,-,-
Cc1cccc(NC(=O)Nc2ccc(C)c(C)c2)n1,0,0,0,24,0,54
COc1cc(/C=C(\C#N)C(=O)N2CCCCC2)ccc1O,0,0,0,0,0,0
COc1ccc2[nH]c(C)c(CN3CCCCC3)c(=O)c2c1,0,0,0,0,0,0
Cc1ccc(NC(=S)N2CCCC2)cc1,0,0,0,27,0,77
CCCCOc1ccc(C(=O)N2CCN(CCc3ccccn3)CC2)cc1,0,-,-,-,-,-
C=C(C)C1CCC(C)=CC1c1c(O)cc(O)cc1CCCCC (centres undefined),-,-,0,0,-,0
O=C1CC(c2ccccc2)CN1C(=O)c1ccccc1 (centres undefined),0,0,0,16,0,0
COc1ccc(CNC(=O)C(=O)c2cn(CC(=O)N3CCCC3)c3ccccc23)cc1,0,0,-,18,0,0
O=C(CSc1cn(CC(=O)N2CCCCC2)c2ccccc12)Nc1ccccc1F,0,-,-,-,-,-
C/C(=N\NC(=O)c1ccccc1O)c1c(O)cc(C)oc1=O,0,0,0,28.2,0,0
CC1SCC(NC(=O)c2ccccc2Cl)CS1 (centres undefined),0,0,0,52.8,0,73.8
C/C(=N\Nc1nncc2ccccc12)c1ccc(C(C)(C)C)cc1,0,0,0,41.9,0,97.5
COCCNC(=O)c1ccc(-c2csc(C)n2)cc1,0,0,0,23,0[11.5 µM],89
O=C(NCc1ccc2c(c1)OCO2)c1ccc(Br)s1,0,0,0,11.6,0,0
COc1ccc(C2=CC(=O)C=CC2=O)cc1,-,-,16µM,9.3,2.5µM,0
Cc1nn(-c2ccc(C(=O)OC(C)C)cc2)c(C)c1[N+](=O)[O-],0,0,0,32,0,62
CC(=O)Nc1cccc(-c2csc(C(C)(O)c3ccccc3)n2)c1 (centres undefined),0,0,-,-,-,-
CCOc1ccc(CCNC(=O)CCc2cn(Cc3ccc(F)cc3)c3ccccc23)cc1,0,-,-,-,-,-
CC(=O)c1c(C)nc(-c2ccc(Cl)cc2)nc1N=CN(C)C,0,0,?,45.7,0,70.3
Cc1ccc(Nc2nc3ccccc3c(=O)s2)cc1,0,0,0,0,0,0
COc1ccc(C(=O)NCc2ccc(-c3nc4ccccc4s3)cc2)cc1OC,0,0,0,0,0,0
Cc1ccc(S(=O)(=O)NNC(=O)C(=O)NNS(=O)(=O)c2ccc(C)cc2)cc1,0,?,0,0,0,0
COc1ccc(-c2cccc(C(=O)Nc3ccc(C)cc3)c2)cc1,0,0,0,0,0,0
COc1ccccc1CNc1ncnc2ccc(-c3cccc(NS(C)(=O)=O)c3)cc12,-,-,0,-,-,-
SMILES,Tb PYK inh,RE007 growth inh,FBPA Giardia inh,Cycloheximide cs,LmPK inh,Shiga toxin inh
CCSc1nnc(NC(=O)CSc2nnc(CNC(=O)c3cc(OC)c(OC)c(OC)c3)o2)s1,0,0,0,0,0,0
CCOC(=O)Cn1nnc(-c2ccc(SC)cc2)n1,0,0,0,47,0,67
Cc1ccccc1NC(=O)c1cc2ccccc2o1,0,0,0,37,0,-
COc1ccccc1C(=O)Nc1cccc(C(=O)OCc2cc(=O)n3c4c(sc3n2)CCCC4)c1,0,-,-,-,-,-
Cc1cccc(N2CCN(Cc3nnc(-c4cccc(Br)c4)o3)CC2)c1C,0,-,-,-,-,-
CCCCCCC#CC1C=CC(Oc2ccc(C=O)cc2)C(CO)O1 (centres undefined),-,-,0[12.9 µM],-,-,-
Cc1ccc2c(c1)N(C(=O)CCC(=O)NCc1cccc(F)c1)CC(C)O2 (centres undefined),0,-,-,-,-,-
Cc1ccc(Cn2c(C(=O)NCc3ccccc3Cl)cc3sccc32)cc1,0,-,-,-,-,-
